# FEN1 inh-1 – inhibitors of human flap endonuclease 1; AID 588795; Potency, µM (top dose mostly 114 µM), without a hit: at the highest dose activity change, negative = inhibition, hits mostly inhibitors; Recombinant FEN1 flap cleavage, fluorescence, 15 min; P39748; 0.35% of 390,000 active; also: potency is read from the fitted curve at half-maximal effect; % is scaled to controls: 0 for no effect and ±100 for the full control effect; nearly all actives have a fitted effect of over 65% in size
#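 With each library titrated from low to high concentration, compounds met 10 nM FEN1 for 15 min at room temperature before 50 nM substrate was added; readings at 0 and 15 min fed four-parameter Hill curve fits.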
# POLI inh – inhibitors of human DNA polymerase iota | Potency, µM (highest dose often 115 µM), for the others: at the top dose activity, negative = inhibition, actives largely listed as inhibitors | Q9UNA4 | AID 588590 | 1% of 390,000 active | Pol iota fluorescent replication assay, 10 min; also: potency is read from the fitted curve at half-maximal effect
#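 Pol iota at 10 nM preincubated 15 min with compounds at room temperature; reaction started with fluorescent substrate, 50 nM final. Fluorescence read kinetically at 0 and 10 min; buffer-only wells as negative control.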
# Pol kappa inh-1 – inhibitors of human DNA polymerase kappa | Potency, µM (highest dose often 107 µM), for the others: at the top dose activity, negative = inhibition, actives largely listed as inhibitors | purified Pol kappa, fluorescent DNA synthesis assay, 10 min | Q9UBT6 | 0.53% of 400,000 active; also: potency is read from the fitted curve at half-maximal effect; % is scaled to controls: 0 for no effect and ±100 for the full control effect
# Target sequence (Q9UBT6 whole entry, looked up): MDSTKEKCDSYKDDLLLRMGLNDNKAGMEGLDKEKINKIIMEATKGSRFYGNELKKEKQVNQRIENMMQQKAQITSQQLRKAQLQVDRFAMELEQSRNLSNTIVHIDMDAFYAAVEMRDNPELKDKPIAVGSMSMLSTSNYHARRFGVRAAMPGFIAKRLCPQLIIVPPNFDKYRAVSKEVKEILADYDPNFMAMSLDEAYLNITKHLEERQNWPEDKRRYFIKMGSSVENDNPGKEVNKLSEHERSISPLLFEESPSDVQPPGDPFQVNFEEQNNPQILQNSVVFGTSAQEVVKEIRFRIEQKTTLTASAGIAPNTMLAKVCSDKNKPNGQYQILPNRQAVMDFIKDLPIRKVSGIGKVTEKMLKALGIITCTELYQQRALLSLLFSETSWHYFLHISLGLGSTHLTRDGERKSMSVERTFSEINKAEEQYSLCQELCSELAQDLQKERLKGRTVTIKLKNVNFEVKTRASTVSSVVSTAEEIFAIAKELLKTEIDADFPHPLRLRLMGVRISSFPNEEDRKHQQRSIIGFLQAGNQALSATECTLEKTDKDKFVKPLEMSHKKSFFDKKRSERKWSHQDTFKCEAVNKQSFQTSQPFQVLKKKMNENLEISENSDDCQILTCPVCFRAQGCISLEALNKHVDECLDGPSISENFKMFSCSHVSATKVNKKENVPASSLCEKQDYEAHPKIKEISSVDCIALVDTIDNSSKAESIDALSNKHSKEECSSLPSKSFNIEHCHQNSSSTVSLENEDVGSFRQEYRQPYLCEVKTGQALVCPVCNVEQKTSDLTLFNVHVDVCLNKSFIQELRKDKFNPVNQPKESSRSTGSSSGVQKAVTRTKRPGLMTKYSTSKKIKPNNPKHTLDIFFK
#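 Kinetic fluorescence readout at 0 and 10 min followed reaction start with substrate at 50 nM final. Beforehand, enzyme (10 nM Pol kappa) stood 15 min with compound at room temperature; buffer-only wells were negative controls.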
# WRN helicase inh-1 – WRN helicase (human) inhibition; Q14191; WRN helicase unwinding, fluorescent forked duplex, kinetic; Potency, µM (highest dose often 114 µM), for the others: at the highest dose activity change, negative = inhibition, usual class: inhibitors; 0.46% of 360,000 active; AID 651768; also: potency is read from the fitted curve at half-maximal effect; % is scaled to controls: 0 for no effect and ±100 for the full control effect; nearly all actives have a fitted effect of over 55% in size
#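 Kinetic red-fluorescence monitoring (525/598 nm) tracks WRN helicase activity after 100 nM fluorophore-quencher forked duplex and 2 mM ATP are added to 20 nM enzyme pretreated 15 min at room temperature with compound.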
# Pol eta inh-1 – blocks human DNA polymerase eta activity; Potency, µM (top dose mostly 114 µM), for inactives: at the highest dose activity change, negative = inhibition, usual class: inhibitors; recombinant Pol eta, fluorescent DNA replication assay; 1.2% of 390,000 active; also: potency is read from the fitted curve at half-maximal effect; % is scaled to controls: 0 for no effect and ±100 for the full control effect
#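 Fluorescent replication assay: 50 nM final substrate added after a 15 min room-temperature compound preincubation with 10 nM enzyme. Signal taken at 0 min and again at 10 min.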
# POLB inh – DNA polymerase beta (human) inhibition; P06746; Pol beta primer extension/strand displacement, fluorescence kinetic; Potency, µM (top dose mostly 114 µM), inactives show top-dose activity change, negative = inhibition, actives largely listed as inhibitors; 1.3% of 340,000 active; also: potency is read from the fitted curve at half-maximal effect; % is scaled to controls: 0 for no effect and ±100 for the full control effect
#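 Values derive from four-parameter Hill fits of normalized kinetic data: reads at 0 and 10 min following addition of 50 nM substrate to 10 nM Pol beta preincubated 15 min with compound.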
# PGK validate – TbPGK inhibition, hit validation; shares compounds with Pol kappa inh-1; TbPGK coupled GAPDH assay, Kinase-Glo luminescence; Potency, µM (top dose mostly 57.5 µM), without a hit: top-dose activity change, negative = inhibition, most hits filed as inhibitors; 79% of 500 active; also: potency is read from the fitted curve at half-maximal effect; % is scaled to controls: 0 for no effect and ±100 for the full control effect; nearly all actives have a fitted effect of over 65% in size
# Pol iota confirm – Confirm cherry-picked inhibitors of human polymerase iota. shares compounds with Pol kappa inh-1. Pol iota primer extension, TAMRA/BHQ fluorescence. Potency, µM, actives largely listed as inhibitors. 77% of 1,500 active; also: potency is read from the fitted curve at half-maximal effect
# GALK confirm – confirmation of human galactokinase (GALK) inhibitors. Potency, µM (top dose mostly 115 µM), inactives show at the top dose activity, negative = inhibition, hits mostly inhibitors. purified GALK, Kinase-Glo ATP depletion luminescence. 70% of 150 active. shares compounds with Pol eta inh-1
# Redox cycling – redox cycling activity in phenol red-HRP assay. 40% of 150 active. shares compounds with Pol eta inh-1. AID 2035. Potency, µM (top dose mostly 115 µM), for the others: at the highest dose activity change, negative = H2O2 signal, usual class: inhibitors. Phenol red-HRP H2O2 redox cycling, absorbance 600 nm
# HEK293 viability – reduces HEK-293 cell viability in GALK counter-screen; 10% of 170 active; Potency, µM (top dose mostly 46.1 µM), without a hit: top-dose activity change, negative = cytotoxicity, usual class: inhibitors; HEK-293 viability, ATP luminescence (CellTiter-Glo), 24/48 h; shares compounds with Pol eta inh-1; also: potency is read from the fitted curve at half-maximal effect; % is scaled to controls: 0 for no effect and ±100 for the full control effect
# Pol kappa inh-2 – Pol kappa (human) inhibition, cherry-pick confirmation | purified Pol-kappa, fluorescent strand-displacement substrate | 76% of 920 active | Potency, µM, hits mostly inhibitors | shares compounds with Pol eta inh-1; also: potency is read from the fitted curve at half-maximal effect
# Pol eta inh-2 – confirmation of human DNA polymerase eta inhibitors | Pol eta primer extension, TAMRA/BHQ fluorescence, 10 min | Potency, µM, most hits filed as inhibitors | shares compounds with Pol eta inh-1 | 64% of 2,600 active; also: potency is read from the fitted curve at half-maximal effect
# FEN1 inh-2 – FEN1 inhibition, cherry-pick retest | shares compounds with FEN1 inh-1 | FEN1 flap cleavage, TAMRA/BHQ2 fluorogenic DNA substrate | Potency, µM, hits mostly inhibitors | 79% of 880 active | AID 720498; also: potency is read from the fitted curve at half-maximal effect; nearly all actives have a fitted effect of over 60% in size
# WRN helicase inh-2 – WRN helicase inhibition, cherry-pick retest; shares compounds with WRN helicase inh-1; WRN helicase DNA unwinding, fluorescence kinetic; Potency, µM (titrated, usually from 57.1 µM), without a hit: at the top dose activity, negative = inhibition, actives largely listed as inhibitors; 63% of 610 active; AID 720497; also: potency is read from the fitted curve at half-maximal effect; nearly all actives have a fitted effect of over 65% in size
# TO DNA binding – counter-screen for WRN helicase inhibitors: DNA binding; shares compounds with WRN helicase inh-1; thiazole orange DNA binding displacement, fluorescence; Potency, µM (doses to about 57.1 µM), without a hit: top-dose activity change, negative = inhibition, actives largely listed as inhibitors; 10% of 610 active;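 also: drop in dye fluorescence marks compound binding to DNA; potency is read from the fitted curve at half-maximal effect; % is scaled to controls: 0 for no effect and ±100 for the full control effect; nearly all actives have a fitted effect of over 60% in size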
# BLM helicase inh – blocks human BLM helicase in WRN counterscreen. 60% of 610 active. Potency, µM (top dose mostly 57.1 µM), for the others: top-dose activity change, negative = inhibition, actives largely listed as inhibitors. shares compounds with WRN helicase inh-1. Recombinant BLM helicase DNA unwinding, red fluorescence; also: potency is read from the fitted curve at half-maximal effect; nearly all actives have a fitted effect of over 60% in size
# Numbers without * were called inactive; ? = inconclusive; . = no result shown; [ ] = dose if it differs, or a comment. Hits are enriched below; roughly 2.4% of the tested compounds scored in any of these assays. Calls follow the shape of the dose curve; as a rule, active = well fitted curve in the direction sought with a large enough effect; inconclusive = small, poorly fitted or top-dose-only effect, or another doubt; inactive = no such curve, though single readings can be large; an effect the other way counts as inactive or inconclusive.
SMILES,FEN1 inh-1,POLI inh,Pol kappa inh-1,WRN helicase inh-1,Pol eta inh-1,POLB inh,Pol iota confirm,Pol eta inh-2,WRN helicase inh-2,TO DNA binding,BLM helicase inh,others
O=C(Cc1ccc(Br)cc1)Nc1ncc([N+](=O)[O-])s1,-20.4%,?,-5.0%,-6.2%[11.6 µM],?,?,.,?,.,.,.,Pol kappa inh-2=?
O=C(O)c1cccc(N2C(=O)c3cc([N+](=O)[O-])cc4cc([N+](=O)[O-])cc(c34)C2=O)c1,20µM*,2.24µM*,22.4µM*,39.8µM*,3.98µM*,6.31µM*,42.3*,23.9*,27.1µM*,-25.9%,?,PGK validate=10.3µM*;Pol kappa inh-2=15*
Cc1cccc(Cn2c(CNS(=O)(=O)c3ccc(C(C)C)cc3)nc3cccnc32)c1,-1.5%,26.9%,-3.9%[60.1 µM],.,-16.6%,9.3%,.,.,.,.,.,
CN(C)/C=C1\SC(=S)N(c2ccc(Br)cc2)C1=O,?,39.8µM*,?,?,?,?,18.9*,75.7*,24.1µM*,2.8%,21.5µM*,FEN1 inh-2=33.8*
N#CNC(=O)c1ccc(-n2cccc2/C=C2\NC(=O)N(CC(=O)Nc3ccc(F)cc3)C2=O)cc1,.,.,.,.,.,.,26.7*,47.8*,6.07µM*,9.61µM*,3.83µM*,FEN1 inh-2=33.8*
COc1cccc(CNC(=O)COC(=O)c2ccc(S(C)(=O)=O)c([N+](=O)[O-])c2)c1,-5.5%,18.5%,2.1%,.,.,.,.,.,.,.,.,
Nc1ccc(O)c2c1C(=O)c1ccccc1C2=O,35.5µM*,39.8µM*,28.2µM*,31.6µM*,8.91µM*,2.82µM*,18.9*,21.3*,.,.,.,PGK validate=11.6µM*;Pol kappa inh-2=3.36*;FEN1 inh-2=42.6*
COc1ccc2cc3[n+](cc2c1OC)CCc1cc2c(cc1-3)OCO2,?,?,0.0%,6.2%[11.6 µM],-9.2%,-15.7%,.,.,.,.,.,FEN1 inh-2=?
CCCCNC(=O)c1ccc2nc(-c3cccs3)c(-c3cccs3)nc2c1,0.8%,15.7%,1.3%,.,.,.,.,.,.,.,.,
O=Cc1[nH]c2ccccc2c1N(C(=O)CCl)c1ccc([N+](=O)[O-])cc1,-15.5%,6.5%,-0.2%,-4.9%,-13.4%,-1.7%,.,.,.,.,.,
COc1ccc(C(=O)N/N=C\C(C)=C\c2ccccc2)cc1OC,-4.3%,-26.1%[58.9 µM],-42.2%,-17.3%,4.5%,.,.,.,.,.,.,
O=C1C(c2ccccc2)CN1Cc1ccccc1 (stereo not drawn),.,.,.,4.6%[57.1 µM],.,.,.,.,.,.,.,
O=c1c(O)c(-c2ccc(O)c(O)c2)oc2cc(O)ccc12,?,2.51µM*,2.82µM*,2.38µM*,1.58µM*,.,6.7*,7.57*,1.52µM*,-11.0%,0.857µM*,Pol kappa inh-2=8.44*
CCc1cccc(C)c1NC(=O)COCc1cc(-c2ccc3c(c2)OCO3)on1,-2.9%,8.7%,-12.3%,.,-3.9%,-4.1%,.,.,.,.,.,
COc1ccccc1Nc1ccc2c(O)cc(S(=O)(=O)O)cc2c1,22.4µM*,1.12µM*,0.891µM*,-113.0%,2.24µM*,.,18.9*,15.1*,6.07µM*,?,5.41µM*,PGK validate=8.19µM*;Pol kappa inh-2=2.99*;FEN1 inh-2=67.5*
O=C1CC(c2ccccc2)CC2=C1C1(CCCC1)N=C(Nc1nc3ccccc3o1)N2 (stereo not drawn),.,.,.,.,.,.,.,.,.,.,.,HEK293 viability=-3.4%
O=C(O)c1cccc2cccc(-c3c4ccc(=O)c(O)c-4oc4c(O)c(O)ccc34)c12,3.16µM*,0.708µM*,1.12µM*,3.55µM*,-98.1%,.,0.67*,0.953*,1.52µM*,4.29µM*,0.383µM*,PGK validate=0.326µM*;FEN1 inh-2=3.38*
c1ccc2c(c1)-c1cccc3cncc-2c13,?,38.6%,-3.5%,-0.2%[11.6 µM],-11.1%,.,.,.,.,.,.,FEN1 inh-2=?
CS(=O)(=O)c1ccc2c(c1)sc1nc(=O)c(/C=C3/C=CC(=O)C(O)=C3)c(N)n12,12.6µM*,3.98µM*,7.94µM*,28.2µM*,0.794µM*,3.16µM*,6.7*,1.51*,1.92µM*,30.9%,3.04µM*,PGK validate=?;GALK confirm=18.8µM*;Redox cycling=?;HEK293 viability=0.8%;FEN1 inh-2=37.9*
O=C(CSCc1ccccc1)N1CCN(S(=O)(=O)c2ccc(F)cc2)CC1,0.0%,20.6%,1.0%,-2.5%,4.9%,-13.3%,.,.,.,.,.,GALK confirm=-7.3%;Redox cycling=-1.4%;HEK293 viability=3.0%
Cc1cc(OCC(=O)Nc2ccc(N3CCN(C(=O)c4ccco4)CC3)cc2)cc(C)c1Cl,?,?,-3.3%,?,79.4µM*,?,53.2*,?,?,-9.6%,5.41µM*,

# Assay outcomes as filed in PubChem.
